This note sets out measurements from PubChem BioAssay (NCI).

About 83,000 compounds went through this panel and 20% of them were active in at least one assay; those are over-represented in the sample as a whole.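 Note: values are percent growth. 100 is the growth of untreated cells, values between 100 and 0 indicate rising inhibition; between -100 and 0 indicates cell death.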 Values without a mark were called inactive. The source made the active and inactive calls. The calls were made as follows: active = growth percent below 10; inactive = the rest.

What all share (assay): NCI-60 one-dose screen, 48 h (100 = growth as untreated, 0 = no growth, -100 = all killed)
The subject of one experiment is EKVX NSCLC. Particulars: 10 µM unless noted.
For the next experiment, the system named is SN12C renal. Particulars: 10 µM unless noted.
The subject of the next experiment is UO-31 renal. To be noted: 10 µM unless noted.
The test system of another experiment is TK-10 renal. To be noted: 10 µM unless noted.
In the next experiment the test system is ACHN renal. To be noted: 10 µM unless noted.
A further experiment deals with A498 renal. Particulars: 10 µM unless noted.
The test system of another experiment is CCRF-CEM leukemia. To be noted: 10 µM unless noted.
In a further experiment the test system is MOLT-4 leukemia. Particulars: 10 µM unless noted.
Another experiment deals with SR leukemia. To be noted: 10 µM unless noted.
For the next experiment, the system named is RPMI-8226 leukemia. Particulars: 10 µM unless noted.
In another experiment the test system is OVCAR-8 ovarian. Particulars: 10 µM unless noted.
Another experiment concerns OVCAR-5 ovarian. To be noted: 10 µM unless noted.
The subject of another experiment is OVCAR-4 ovarian. Particulars: 10 µM unless noted.
A further experiment concerns SK-OV-3 ovarian. Particulars: 10 µM unless noted.
A further experiment has as its system IGROV1 ovarian. Particulars: 10 µM unless noted.
In the next experiment the test system is OVCAR-3 ovarian. Particulars: 10 µM unless noted.
A further experiment has as its system HS 578T breast. Particulars: 10 µM unless noted.
The next experiment deals with NCI/ADR-RES ovarian. Particulars: 10 µM unless noted.
For the next experiment, the system named is CAKI-1 renal. To be noted: 10 µM.

For the compound `Cc1cn(-c2nc3c(c(NCc4ccccc4)n2)COCC3)c2cccc(C(N)=O)c12`, the growth in the experiment with EKVX NSCLC is 85.9% [0.5 µM]; in the experiment on SN12C renal, 30.8% [0.5 µM]; in the experiment on UO-31 renal, 55% [0.5 µM]; in the experiment on TK-10 renal, 83.2% [0.5 µM]; in the experiment on ACHN renal, 39.5% [0.5 µM]; in the experiment on A498 renal it was 85.1% [0.5 µM]. Also, the growth is 49.1% [0.5 µM] with CCRF-CEM leukemia; 60.6% [0.5 µM] in the experiment with MOLT-4 leukemia; 50.8% [0.5 µM] in the experiment with SR leukemia; -15.3% [0.5 µM] (active) with RPMI-8226 leukemia; 58.1% [0.5 µM] in the experiment with OVCAR-8 ovarian; 70.8% [0.5 µM] with OVCAR-5 ovarian. Further, the growth in the experiment with OVCAR-4 ovarian was 58.8% [0.5 µM]; in the experiment on SK-OV-3 ovarian, 111% [0.5 µM]; in the experiment with IGROV1 ovarian, 82.3% [0.5 µM]; in the experiment with OVCAR-3 ovarian, 91.5% [0.5 µM]; in the experiment with HS 578T breast, 83.5% [0.5 µM]; in the experiment on NCI/ADR-RES ovarian it was 86% [0.5 µM].

`Cc1nc(-c2ccc(Cl)cc2)ccc1NC(=O)Nc1cccc(C(F)(F)F)c1`: the growth with EKVX NSCLC was 101%; in the experiment on SN12C renal, 93.7%; in the experiment with UO-31 renal, 90.8%; in the experiment with TK-10 renal, 90.7%; in the experiment with A498 renal, 95.2%; in the experiment on CCRF-CEM leukemia it was 78.6%. Also, the growth is 88.2% with MOLT-4 leukemia; 59.6% in the experiment on SR leukemia; 85.3% with RPMI-8226 leukemia; 98.9% with OVCAR-8 ovarian; 121% in the experiment with OVCAR-5 ovarian; 108% in the experiment on OVCAR-4 ovarian. The growth in the experiment on SK-OV-3 ovarian was 110%; in the experiment on IGROV1 ovarian, 111%; with OVCAR-3 ovarian, 111%; in the experiment with HS 578T breast, 103%; in the experiment with NCI/ADR-RES ovarian, 98.1%.

Take `O=C(Nc1ccc(Cl)c(Cl)c1)Nc1ccc(Cl)c([N+](=O)[O-])c1`: the growth is 4.27% (active) with EKVX NSCLC; 6.3% (active) in the experiment with SN12C renal; 0.279% (active) in the experiment on UO-31 renal; -0.585% (active) in the experiment on TK-10 renal; 1.36% (active) in the experiment on ACHN renal; -25.9% (active) in the experiment on A498 renal. In addition, the growth in the experiment on CCRF-CEM leukemia is 1.21% (active); in the experiment on MOLT-4 leukemia, -30.9% (active); with SR leukemia it was -25.2% (active); in the experiment with OVCAR-8 ovarian it was 10.9%; in the experiment on OVCAR-5 ovarian it was 11.9%; in the experiment on OVCAR-4 ovarian, 27.1%. In addition, the growth in the experiment with SK-OV-3 ovarian was -11.7% (active); with IGROV1 ovarian it was 15.8%; with OVCAR-3 ovarian, 6.38% (active); in the experiment on HS 578T breast, 7.04% (active); in the experiment with NCI/ADR-RES ovarian it was -7.67% (active).

`COc1ccc(-c2nn(-c3ccc(NC(=O)Nc4ccc(Cl)c(C(F)(F)F)c4)cc3)cc2-c2ccncc2)cc1Cl`: the growth in the experiment on EKVX NSCLC was 11.1%; in the experiment with SN12C renal, 16.5%; in the experiment with UO-31 renal, 3.92% (active); with ACHN renal, 7.51% (active); in the experiment on CAKI-1 renal, -18.8% (active); in the experiment on A498 renal it was -5.72% (active). The growth with CCRF-CEM leukemia was 6.6% (active); in the experiment on MOLT-4 leukemia it was 8.53% (active); in the experiment on SR leukemia, -7.31% (active); in the experiment with OVCAR-8 ovarian, 9.53% (active); in the experiment with OVCAR-5 ovarian, 14.5%; with OVCAR-4 ovarian, 45.1%. In addition, the growth was 23.9% in the experiment with SK-OV-3 ovarian, 24.8% with IGROV1 ovarian, -1.59% (active) in the experiment with OVCAR-3 ovarian and 9.1% (active) in the experiment on NCI/ADR-RES ovarian.

For the compound `CS(=O)(=O)Nc1cccc(-c2ccc3ncnc(Nc4cncc(Cl)c4)c3c2)c1`, the growth with EKVX NSCLC was 10.8%; in the experiment on SN12C renal it was 52.5%; in the experiment with ACHN renal, 25.6%; in the experiment with A498 renal it was -34.1% (active); in the experiment with CCRF-CEM leukemia, 17.1%; in the experiment on MOLT-4 leukemia it was 0.601% (active). Further, the growth is -10.5% (active) in the experiment on SR leukemia; -8.07% (active) in the experiment with RPMI-8226 leukemia; 38.7% in the experiment with OVCAR-8 ovarian; 56.7% in the experiment on OVCAR-5 ovarian; 50.9% with OVCAR-4 ovarian; -7.86% (active) with SK-OV-3 ovarian. Also, the growth in the experiment with IGROV1 ovarian was -13.8% (active); in the experiment with OVCAR-3 ovarian, 31.9%; with HS 578T breast, -2.64% (active); with NCI/ADR-RES ovarian it was 79.7%.

`S=C=NP1(N=C=S)=NP(N=C=S)(N=C=S)=NP(N=C=S)(N=C=S)=NP(N=C=S)(N=C=S)=N1` (stereo unspecified): the growth in the experiment on EKVX NSCLC is 95%; with SN12C renal, 102%; in the experiment with UO-31 renal, 77.3%; in the experiment on TK-10 renal it was 110%; in the experiment with A498 renal, 118%; in the experiment with CCRF-CEM leukemia, 105%. Further, the growth in the experiment with MOLT-4 leukemia was 57.9%; with SR leukemia it was 88.8%; with RPMI-8226 leukemia it was 103%; in the experiment with OVCAR-8 ovarian it was 95.6%; with OVCAR-5 ovarian, 107%; in the experiment on OVCAR-4 ovarian it was 96.7%. Moreover, the growth in the experiment on SK-OV-3 ovarian was 84.3%; with IGROV1 ovarian, 97.9%; in the experiment with OVCAR-3 ovarian, 112%; with HS 578T breast, 98.5%; with NCI/ADR-RES ovarian, 107%.

In the case of `COc1ccc2c(c1)nnn1c3ncccc3c(N=O)c21`, the growth was 15% with EKVX NSCLC; -80.4% (active) in the experiment on SN12C renal; -99.3% (active) in the experiment with UO-31 renal; -15.1% (active) in the experiment with TK-10 renal; -30.8% (active) in the experiment with ACHN renal; 31.9% in the experiment on A498 renal. Moreover, the growth in the experiment on CCRF-CEM leukemia was -22.8% (active); with MOLT-4 leukemia it was -55.6% (active); with RPMI-8226 leukemia, -56.2% (active); in the experiment on OVCAR-8 ovarian, -30.3% (active); with OVCAR-5 ovarian it was -0.558% (active); in the experiment with OVCAR-4 ovarian, 9.93% (active). Besides, the growth with SK-OV-3 ovarian was 9.38% (active); with OVCAR-3 ovarian, -91.3% (active); in the experiment with HS 578T breast, -29.7% (active); in the experiment with NCI/ADR-RES ovarian it was -8.17% (active).

Take `CCOC(=O)n1cnc2c(Cl)ncnc21`: the growth in the experiment on EKVX NSCLC is 106%; in the experiment on SN12C renal, 119%; in the experiment with ACHN renal, 108%; with CAKI-1 renal, 89.8%; in the experiment with A498 renal, 86%; in the experiment on CCRF-CEM leukemia, 109%. The growth is 106% in the experiment with MOLT-4 leukemia; 110% with SR leukemia; 65% in the experiment on OVCAR-8 ovarian; 107% with OVCAR-4 ovarian; 94.2% in the experiment with SK-OV-3 ovarian; 112% with OVCAR-3 ovarian. The growth with HS 578T breast is 138%; with NCI/ADR-RES ovarian, 246%.

On to `COc1ccc(-c2cnc(-c3ccc(F)cc3)[nH]2)cc1`, for which the growth with EKVX NSCLC is 90.7%; in the experiment with SN12C renal, 99%; in the experiment with UO-31 renal it was 84.5%; with TK-10 renal it was 230%; with ACHN renal, 105%; in the experiment with A498 renal it was 97.1%. Further, the growth with CCRF-CEM leukemia was -48.2% (active); in the experiment on MOLT-4 leukemia, 54.7%; in the experiment on SR leukemia, -29.7% (active); in the experiment on RPMI-8226 leukemia it was 44.5%; with OVCAR-8 ovarian, 103%; in the experiment with OVCAR-5 ovarian, 116%. Also, the growth is 98.3% with OVCAR-4 ovarian; 121% with SK-OV-3 ovarian; 95.3% in the experiment on IGROV1 ovarian; 91.3% in the experiment on OVCAR-3 ovarian; 99.2% with HS 578T breast; 115% in the experiment on NCI/ADR-RES ovarian.

In the case of `CC(C)(CCN=C(N)Nc1ccccn1)c1ccc(C(F)(F)F)cc1`, the growth is 21.6% in the experiment with EKVX NSCLC; 23.9% with SN12C renal; 14.4% in the experiment with UO-31 renal; 37% with TK-10 renal; 57.2% in the experiment with A498 renal; 7.26% (active) with CCRF-CEM leukemia. Besides, the growth was -15.6% (active) with MOLT-4 leukemia; -41.3% (active) in the experiment on SR leukemia; -46.9% (active) with RPMI-8226 leukemia; 15.7% in the experiment on OVCAR-8 ovarian; 37.4% in the experiment with OVCAR-5 ovarian; 22.3% with OVCAR-4 ovarian. Further, the growth with SK-OV-3 ovarian was 42.5%; in the experiment on IGROV1 ovarian, 11.9%; in the experiment with OVCAR-3 ovarian it was 32.1%; in the experiment with HS 578T breast, 62.1%; in the experiment with NCI/ADR-RES ovarian, 31.4%.
